Reference: PubChem BioAssay (NCI)
The panel holds about 83,000 compounds, 20% with a hit somewhere; the sample as a whole holds those more often.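 Method: cells in 96-well plates; compound added at one concentration; 48 h incubation; percent growth measured; values under 10 scored active.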 Values without a mark were called inactive. Active and inactive are the calls of the source.

How the values were obtained:
Assay in all cases: NCI-60 one-dose screen, 48 h (100 = growth as untreated, 0 = no growth, -100 = all killed)
Conditions in all cases: 10 µM unless noted
SR leukemia = tested on: SR leukemia
RPMI-8226 leukemia = tested on: RPMI-8226 leukemia
OVCAR-8 ovarian = tested on: OVCAR-8 ovarian
OVCAR-5 ovarian = tested on: OVCAR-5 ovarian
OVCAR-4 ovarian = tested on: OVCAR-4 ovarian
SK-OV-3 ovarian = tested on: SK-OV-3 ovarian
IGROV1 ovarian = tested on: IGROV1 ovarian
OVCAR-3 ovarian = tested on: OVCAR-3 ovarian
HS 578T breast = tested on: HS 578T breast
NCI/ADR-RES ovarian = tested on: NCI/ADR-RES ovarian
T-47D breast = tested on: T-47D breast
BT-549 breast = tested on: BT-549 breast
MDA-MB-435 melanoma = tested on: MDA-MB-435 melanoma
SW-620 colon = tested on: SW-620 colon
MCF7 breast = tested on: MCF7 breast
HCT-116 colon = tested on: HCT-116 colon
HCC-2998 colon = tested on: HCC-2998 colon
KM12 colon = tested on: KM12 colon
MDA-MB-468 breast = tested on: MDA-MB-468 breast

Compound | growth (SR leukemia) | growth (RPMI-8226 leukemia) | growth (OVCAR-8 ovarian) | growth (OVCAR-5 ovarian) | growth (OVCAR-4 ovarian) | growth (SK-OV-3 ovarian) | growth (IGROV1 ovarian) | growth (OVCAR-3 ovarian) | growth (HS 578T breast) | growth (NCI/ADR-RES ovarian) | growth (T-47D breast) | growth (BT-549 breast) | growth (MDA-MB-435 melanoma) | growth (SW-620 colon) | growth (MCF7 breast) | growth (HCT-116 colon) | growth (HCC-2998 colon) | growth (KM12 colon) | growth (MDA-MB-468 breast)
O=C(CSc1nc2ccccc2c(=O)[nH]1)NNC(=O)c1ccccc1Cl | 113% | 108% | 100% | 129% | 99.6% | 103% | 128% | 118% | 97.1% | 123% | 92.4% | 160% | 101% | 104% | 93.4% | 109% | 113% | 101% | 137%
COc1cc(CNC(=O)C[C@H](C)CCC=C(C)C)ccc1OCc1cn(-c2ccc(Cl)c(Cl)c2)nn1 | 27.1% | 77.6% | 46.3% | 86.4% | 53.4% | 99% | 83.1% | 60.1% | 57% | 36.5% | 33.6% | 71.7% | 91.3% | 29.9% | 49.6% | 29.8% | 93.5% | 82.7% | 55%
COc1ccc2[nH]c(O)c(N=Nc3nc(-c4ccc(Cl)cc4)cs3)c2c1 | 5.78% (active) | 13.1% | -64.4% (active) | 10.3% | -49.9% (active) | -38.4% (active) | -3.99% (active) | -90.4% (active) | 9.33% (active) | -37.4% (active) | -21.5% (active) | 25.9% | 33.2% | 2.98% (active) | -19% (active) | -74.9% (active) | 1.1% (active) | 4.66% (active) | -60.8% (active)
O=C(N/N=C/c1occc1Br)c1[nH]c2ccc(Br)cc2c1-c1ccccc1 | -9.6% (active) | -4.48% (active) | -51.7% (active) | -99.8% (active) | -87% (active) | -85.3% (active) | -92.8% (active) | -73.7% (active) | -28.4% (active) | -53.5% (active) | -77% (active) | -89.4% (active) | -90.4% (active) | -86.3% (active) | -66.9% (active) | -74.5% (active) | -89.6% (active) | -46.6% (active) | -75.1% (active)
Cc1ccc(Cl)cc1NC(=O)Nc1nc2ccc([N+](=O)[O-])cc2s1 | 1.31% (active) | -18.7% (active) | 1.61% (active) | 2.15% (active) | 7.05% (active) | -28.6% (active) | 8.2% (active) | 2.64% (active) | -13.9% (active) | -17.1% (active) | -19.7% (active) | -30.3% (active) | -18.2% (active) | -21.9% (active) | 0.201% (active) | -37.7% (active) | -10.1% (active) | -2.73% (active) | -39.3% (active)
Cc1ccc(Nc2nnc(-c3c[nH]c4ccccc34)o2)c(C)c1 | 6.21% (active) | -7.61% (active) | -12.1% (active) | 16.3% | 71.9% | 16.2% | 12.2% | 12.3% | 30.9% | -29.2% (active) | 44.3% | 29.6% | -41.8% (active) | 30.9% | 14.3% | 1.32% (active) | -13.6% (active) | 7.83% (active) | -17% (active)
c1n[nH]cc1-c1nc2ccc3[nH]ncc3c2c2c1CC1(CCOCC1)CC2 | 2.94% (active) | 49.8% | 35.4% | 87.7% | 70.2% | -0.483% (active) | 61.2% | 52.5% | 5.29% (active) | 96.5% | 13.5% | 10.9% | 29.3% | 17.9% | 31.8% | 11.1% | 41.1% | 47.3% | 5.4% (active)
